Screening results as filed in PubChem BioAssay.
Shown are actives, neighbours in structure and some others; about 13% of the full set was active somewhere.
Pf growth 48h – Primary qHTS for delayed death inhibitors of the malarial parasite plastid, 48 hour incubation. P. falciparum luciferase growth in erythrocytes, 48 h. Potency, µM (highest dose often 28.7 µM), without a hit: top-dose activity change, negative = inhibition, usual class: inhibitors. hit rate 5.9% among 310,000. AID 504832, 2011; note: potency is the fitted concentration of half-maximal effect
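A one-generation exposure of luciferase-tagged malaria parasites in RPMI 1640/Albumax erythrocyte culture, 37 C and 5% CO2. Inhibition is inferred from decreased luminescence after adding detection reagent.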
HCV inh – qHTS Assay for Inhibitors of Hepatitis C Virus (HCV). Huh7.5.1 HCVcc-Cre infection, luciferase reporter, 44 h. AID 651820, 2012. hit rate 3.4% among 340,000. Potency, µM (doses to about 41.8 µM), for inactives: top-dose activity change, negative = inhibition, usual class: inhibitors; note: potency is the fitted concentration of half-maximal effect
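Seed cells (1,000/well) for 4 h; treat with compound and infect with HCVcc-Cre, moi about 0.5. Incubate 44 h, then detect luciferase activity.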
Pf growth 96h – Primary qHTS for delayed death inhibitors of the malarial parasite plastid, 96 hour incubation | Potency, µM (top dose mostly 28.7 µM), for inactives: at the top dose activity change, negative = inhibition, hits mostly inhibitors | hit rate 6.9% among 320,000 | P. falciparum luciferase reporter growth, 96 h; note: potency is the fitted concentration of half-maximal effect
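Two parasite generations (96 h, 37 C, 5% CO2) of compound exposure in infected erythrocytes (0.05% parasitemia, 2% hematocrit). Luciferase-reporter P. falciparum; decreased luminescence indicates inhibited growth, aimed at apicoplast-acting delayed death.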
HCMV inh – qHTS Assay for inhibitors of the human cytomegalovirus (HCMV); AID 1259415, 2018; HFF cells, HCMV-luciferase reporter, 72 h; hits give low values; hit rate 4.5% among 410,000; activity change, negative = inhibition, % at 57.5 µM; in the data active = activity change below about -60%; inconclusive = no clear call, values can overlap the other calls; inactive = above about -39%
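Two compound doses tested in HFFs infected with HCMV-luciferase, MOI 1 PFU/cell, 72 h at 37C. Lysate luminescence read with OneGlo; data normalized against buffer-only and 10uM Salinomycin inhibitor controls.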
Starred values were filed as active, the others as inactive; ? = inconclusive; . = no result given; [ ] = another dose, or the depositor's remark. Unless noted, calls come from the whole dose curve; as a rule, active = well fitted inhibition curve with a large enough effect; inconclusive = small, poorly fitted or top-dose-only effect, or another doubt; inactive = no such curve, though single readings can be large or run the other way. % is set by controls: 0 for no effect and ±100 for the full control effect.

SMILES | Pf growth 48h | HCV inh | Pf growth 96h | HCMV inh
COc1cccc(Cn2c(=O)n(CCc3ccccc3)c(=O)c3c2c2cc(OC)ccc2n3C)c1 | . | . | . | 21
Cc1ccc(-n2ncc3c(N4CCN(c5ccccc5)CC4)ncnc32)c(C)c1 | 12µM* | 4.5µM* | ? | -82*
COc1ccc(CC(=O)NCc2nn(-c3ccccc3)nc2C)cc1OC | -1% | 7% | -21% | 12
CC(C)CNS(=O)(=O)c1ccc(CCC(=O)O)cc1 | 12% | 11% | 18% | -7
CN(C)S(=O)(=O)c1cccc(-c2nn(-c3ccccc3)cc2/C=C(/C#N)C(=O)NCc2ccco2)c1 | 0% | 1% | ? | -18
O=C(CCCn1c(=O)c2ccccc2n(Cc2cccc(Cl)c2)c1=O)NCCc1ccc(Cl)cc1 | . | . | . | -8
COC(=O)c1cccc(C23CC4(C2)[C@H](CN(C)[C@@H]4c2ccccc2)C3c2ccccc2)c1 (stereo partly specified) | 12µM* | 12% | ? | 19
CC(=O)c1ccc2c(c1)Cc1cc(C(C)=O)ccc1-2 | 271% | -4% | 5.2µM* | 126
Cc1ccccc1NC(=S)NC1CCCC1 | ? | -29% | ? | -23
CCOC(=O)C1CCN(C(=O)CCc2c(C)nc3cc(-c4ccc(OC)cc4OC)nn3c2C)CC1 | 13µM* | 5% | ? | -11
CN(C)c1ccc(N=Nc2ccccc2C(=O)OCC(=O)Nc2ccccc2C(F)(F)F)cc1 | ? | 0% | 9.3µM* | -75*
COc1ccc(CNC(c2ccccc2)c2ccc(Cl)cc2)cc1 (stereo unspecified) | 0% | 6% | ? | 11
CC(=O)Nc1ccccc1 | -4% | -4% | ? | 27
Fc1ccc(Cn2nnnc2C(c2ccc(Cl)cc2)N2CC=C(c3ccc(F)cc3)CC2)cc1 (stereo unspecified) | 12µM* | 6% | 46% | -19
Cc1cccc(NC(=O)Cn2c(C)c(C#N)c3ccccc32)c1C | 2.1µM* | 2% | . | -15
COc1cccc(C(=O)CN2CCC(NC(=O)NC3CCCCC3)CC2)c1 | 2% | -2% | 15µM* | 37
C#CCN(CC=C)C(=O)c1cccc(OC2CCN(S(C)(=O)=O)CC2)c1 | 2% | -13% | ? | -16
C[C@H]1c2cccc(O)c2C(O)=C2C(=O)[C@]3(O)C(O)=C(C(N)=O)C(=O)[C@@H](N(C)C)[C@@H]3[C@@H](O)[C@@H]21 | 4.7µM* | -4% | 0.74µM* | .
Cc1ccc(C(=O)COC(=O)C(C)N2C(=O)C3C4CCC(C4)C3C2=O)cc1 (stereo unspecified) | 10% | 11% | 8.3µM* | 2
O=C(NCc1ccco1)/C(=C\c1cccs1)NC(=O)c1ccco1 | 35% | 21% | 4.1µM* | 33
COc1cc(CN2CCC(Cc3ccccc3)CC2)cc(OC)c1OC | ? | -26% | 9.3µM* | 51
CC(C)(C)NC(=O)CCc1nnc(Cc2c[nH]c3ccccc23)o1 | -24% | 18% | ? | 81
Cc1ccccc1Cn1nc(C)c(NC(=O)c2noc3c2CCc2ccccc2-3)c1C | ? | ? | 1.2µM* | -24
O=C1C=C(c2ccc3c(c2)OCO3)C[C@@H](c2ccc3c(c2)OCO3)C1 | 41% | ? | 35% | 2
COc1ccc(C(C)NC(=O)CN(c2cc(OC)ccc2OC)S(=O)(=O)c2ccccc2)cc1 (stereo unspecified) | . | . | . | -7
SMILES | Pf growth 48h | HCV inh | Pf growth 96h | HCMV inh
COc1ccccc1OCc1nc(C#N)c(NCc2ccco2)o1 | -20% | -2% | 12µM* | -15
CC1=C(C(=O)Nc2ccc(C)cc2C)C(C(C)C)n2nc(SCc3ccccc3Cl)nc2N1 (stereo unspecified) | . | . | . | 9
CCCCN(C)S(=O)(=O)c1ccc(NC2=NS(=O)(=O)c3ccccc32)cc1 | . | . | . | 4
O=C(Nc1ccc(F)cc1)c1cccnc1 | 32% | 7% | 125% | 23
CC1=C(C(=O)Nc2cccnc2)C(c2ccc(F)cc2)n2nc(-c3cccc(C)c3)nc2N1 (stereo unspecified) | . | . | . | -23
O=C1NC(Cc2c[nH]c3ccccc23)C(=O)N1CCOc1ccc(F)cc1 (stereo unspecified) | 6% | 8% | 4% | 9
C[C@@H]1CC[C@H]2[C@@H](C)C(=O)O[C@@H]3OC4(C)CC[C@@H]1C32OO4 (stereo partly specified) | 0.0034µM* | . | 0.0027µM* | .
CCn1c(=O)c2sccc2n2c(CCC(=O)Nc3ccc(C(C)C)cc3)nnc12 | . | . | . | -8
CC1(C)CC(N=Cc2c(O)n(Cc3ccc4c(c3)OCO4)c(=O)c3ccccc23)CC(C)(C)N1 | 8.3µM* | 11µM* | 10µM* | -33
O=c1c2ccccc2nc(-c2ccccc2)n1CCCN1CCOCC1 | -3% | 2% | . | 12
O=C(N/N=C\c1ccccc1OCc1ccccc1)c1ccco1 | 8.3µM* | 3% | ? | 133
CC(=O)N1CCN(c2nc(C)nc3sc4c(c23)CCC(C)C4)CC1 (stereo unspecified) | ? | -5% | ? | ?
CCCCc1nc2ccccc2c(=O)n1-c1ccccc1O | ? | -6% | ? | -20
CCCNC(=O)c1ccc(N2CC3CC(C2)c2cccc(=O)n2C3)c(NC(=O)Nc2ccc(CC)cc2)c1 (stereo unspecified) | ? | -12% | 5% | 0
Cc1ccnc(N/C=C(/NC(=O)c2ccccc2)C(=O)NN)n1 | 21% | 10% | -5% | -82*
CS(=O)(=O)N1CCc2cc(-c3csc(NC(=O)Cc4cccs4)n3)ccc21 | -23% | 1.4µM* | 97% | -94*
Cc1ccc(OP(N)(=O)Oc2ccc(C)cc2)cc1 | ? | -2% | 5.9µM* | 0
COc1ccccc1-c1nc(-c2ccc(C(=O)O)cc2)no1 | . | . | . | 2
N#Cc1cccc(S(=O)(=O)N2CCN(c3ccnc4cc(Cl)ccc34)CC2)c1 | 13µM* | ? | 2.3µM* | ?
O=S(=O)(c1ccc(Br)cc1)N1CCN=C1SCc1cccnc1 | -3% | 14% | 18% | -69*
O=c1cc(CN2CCN(c3ccccc3)CC2)nc2scc(-c3ccccc3)n12 | ? | -9% | ? | 25
O=C(c1ccccc1)c1cn(Cc2ccc(F)cc2)c2ccccc2c1=O | . | . | . | -10
CC(=O)NC12CC3CC(C1)CC(C(=O)N1CCN(S(=O)(=O)c4cccc([N+](=O)[O-])c4)CC1)(C3)C2 | . | 3% | . | -13
CS(=O)(=O)Nc1ccc(-c2nc3ccccc3s2)cc1 | . | . | . | 12
CCN(CC)CCNCc1cc(Cl)c(OCC(=O)Nc2ccccc2)c(OC)c1 | ? | ? | ? | 27
COc1ccccc1CNS(=O)(=O)c1c(C(=O)N2CCC(C)CC2)c(C)n(C)c1C | . | . | . | -28
COc1ccc(S(=O)(=O)N2N=C(c3cccc(NS(C)(=O)=O)c3)CC2c2ccco2)cc1 (stereo unspecified) | -11% | 0% | 13µM* | ?
